Measured values: PubChem BioAssay AID651768 (National Center for Advancing Translational Sciences (NCATS), 2012)
Among all 360,000 compounds or so, about 1,700 (0.47%) were called active. Inconclusive results (about 2%) are left out. The sample as a whole holds a higher share of actives than the screen did. A number with no mark means an inactive call. Calls follow the shape of the dose curve; as a rule, active = well fitted inhibition curve with a large enough effect; inconclusive = small, poorly fitted or top-dose-only effect; inactive = no such curve, though single readings can be large or run the other way.

molecular target: Bifunctional 3'-5' exonuclease/ATP-dependent helicase WRN (Homo sapiens) (UniProt Q14191); experiment: qHTS for Inhibitors of WRN Helicase; details: WRN helicase unwinding, fluorescent forked duplex, kinetic; series mostly up to 114 µM; activity change, negative = inhibition: at the top concentration; also: nearly all actives have a fitted effect of over 55% in size
Sequence (Q14191 whole entry, looked up): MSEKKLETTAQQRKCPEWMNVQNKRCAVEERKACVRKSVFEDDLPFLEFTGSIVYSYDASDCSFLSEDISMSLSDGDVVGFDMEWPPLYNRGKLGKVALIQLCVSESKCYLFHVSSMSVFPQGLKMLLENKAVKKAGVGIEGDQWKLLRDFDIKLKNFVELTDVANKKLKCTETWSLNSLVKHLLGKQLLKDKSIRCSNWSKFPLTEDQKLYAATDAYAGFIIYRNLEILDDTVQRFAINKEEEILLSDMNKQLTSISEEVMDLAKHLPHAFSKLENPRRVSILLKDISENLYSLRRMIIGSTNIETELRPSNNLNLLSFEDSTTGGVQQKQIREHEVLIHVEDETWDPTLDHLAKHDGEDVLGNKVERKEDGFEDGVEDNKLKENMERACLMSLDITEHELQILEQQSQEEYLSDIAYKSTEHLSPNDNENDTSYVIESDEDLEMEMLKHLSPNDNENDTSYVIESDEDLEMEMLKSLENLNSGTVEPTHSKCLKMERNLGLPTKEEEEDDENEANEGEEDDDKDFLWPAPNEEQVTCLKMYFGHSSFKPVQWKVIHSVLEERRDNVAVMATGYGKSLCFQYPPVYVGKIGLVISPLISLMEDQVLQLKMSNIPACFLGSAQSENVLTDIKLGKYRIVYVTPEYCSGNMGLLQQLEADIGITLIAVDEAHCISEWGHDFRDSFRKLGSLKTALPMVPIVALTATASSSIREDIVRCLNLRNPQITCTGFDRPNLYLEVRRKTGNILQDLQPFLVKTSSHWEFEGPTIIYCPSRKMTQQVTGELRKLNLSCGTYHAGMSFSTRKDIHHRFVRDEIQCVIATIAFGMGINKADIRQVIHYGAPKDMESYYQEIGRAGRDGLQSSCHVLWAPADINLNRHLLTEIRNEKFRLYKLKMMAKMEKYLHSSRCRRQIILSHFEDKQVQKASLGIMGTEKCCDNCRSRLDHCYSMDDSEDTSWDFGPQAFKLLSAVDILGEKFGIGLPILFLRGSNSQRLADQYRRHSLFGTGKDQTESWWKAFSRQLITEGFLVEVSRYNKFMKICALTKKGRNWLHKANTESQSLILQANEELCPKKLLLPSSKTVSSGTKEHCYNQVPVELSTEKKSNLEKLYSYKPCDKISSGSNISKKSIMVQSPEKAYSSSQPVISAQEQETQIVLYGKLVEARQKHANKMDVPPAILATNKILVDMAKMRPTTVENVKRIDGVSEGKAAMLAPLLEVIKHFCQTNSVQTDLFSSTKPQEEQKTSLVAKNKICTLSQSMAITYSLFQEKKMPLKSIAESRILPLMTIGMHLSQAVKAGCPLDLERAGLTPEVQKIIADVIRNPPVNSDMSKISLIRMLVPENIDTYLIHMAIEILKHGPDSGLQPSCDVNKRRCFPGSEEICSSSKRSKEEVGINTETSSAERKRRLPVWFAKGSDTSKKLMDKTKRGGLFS
Method in brief: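 Kinetic fluorescence helicase assay: unwinding of a quenched forked DNA duplex (100 nM final) with 2 mM ATP final raises red fluorescence (525/598 nm). Compounds sat 15 min at room temperature with 20 nM WRN beforehand.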
% is scaled to controls: 0 for no effect and ±100 for the full control effect; potency is read from the fitted curve at half-maximal effect.

Structure (SMILES) | activity change, negative = inhibition | Potency
CCCCN(C(=O)C(CCSC)N1C(=O)c2ccccc2C1=O)c1c(N)n(CCC)c(=O)[nH]c1=O (stereo not drawn) | 5.06% | 
Cc1c(CCC(=O)O)c(=O)oc2c(C)c(OCc3ccccc3Cl)ccc12 | -22.9% [at 11.6 µM] | 
O=C(N/N=C/c1ccco1)c1ccc(C(=O)N/N=C/c2ccco2)o1 |  | 39.8 µM (active)
CCOC(=O)N1CCN(C(=O)COC(=O)c2cccc(S(C)(=O)=O)c2)CC1 | -2.83% | 
S=c1[nH]nc(-c2ccco2)n1/N=C/c1ccc(Br)s1 | -15.2% | 
CCCCOc1ccc(Cl)cc1CSc1nncn1N | 3.38% | 
N#Cc1ccc(-c2nc3c(Cl)cc(C(F)(F)F)cn3c2Cc2ccccc2C(F)(F)F)cc1 | 0.352% | 
CC(C)(C)c1cc[n+](-c2[nH]c(=O)sc2/C=N/N=C(\[O-])c2ccccc2)cc1 | -3.25% | 
COc1ccc(Br)c(Cn2c(C)c(C(=O)NCc3cccs3)sc2=O)c1 | 1.69% [at 57.1 µM] | 
O=c1[nH]c2ccccc2n2c(-c3ccccc3)nnc12 |  | 20 µM (active)
O=S(=O)(Nc1ccc(OC(F)(F)F)cc1)c1cccc2nonc12 | -10.1% | 
Cc1ccccc1NC(=O)Cn1c(=O)n(CC2CCCO2)c(=O)c2ccccc21 (stereo not drawn) | 1.69% | 
CCc1c(-c2ccc(F)cc2)ncn1Cc1cccc(-c2ccccc2)c1 | 0.397% | 
COC(=O)C1=C(C(=O)OC)[C@@H]2N(C)c3ccccc3[C@@]23C[C@@H](C(=O)OC)N(C(=O)c2ccco2)C3=N1 | 2.76% | 
O=C(NC1CCCCC1)C(c1cc2ccccc2o1)n1c(=O)c(-c2ccco2)nc2ccccc21 (stereo not drawn) | -13.1% | 
[O-][n+]1c2c(nn1-c1ccc(Cl)c(Cl)c1)-c1nonc1CC2 | 3.25% | 
COc1ccc(CN2CCC(C)(Oc3cccc(F)c3)C2)c2ccccc12 (stereo not drawn) | 18.3% | 
O=C(c1ccccc1)c1cc(-c2ccccn2)c(N2CCOCC2)s1 | 1.8% | 
O=C(CCN1CCc2ccccc2C(O)(c2ccccc2)C1)c1ccc2c(c1)OCCO2 (stereo not drawn) |  | 31.6 µM (active)
O=C(Nc1ccccc1)c1nnsc1S(=O)(=O)c1ccc(Cl)cc1 |  | 44.7 µM (active)
COC(=O)c1ccc(COc2ccc(/C=C/C(=O)c3ccc(OC)c(CSCC(=O)O)c3)cc2OC)cc1 |  | 44.7 µM (active)
O=C(NCc1ccncc1)C(=O)NCC1OCCN1S(=O)(=O)c1ccc(Br)cc1 (stereo not drawn) | -13.3% | 
Cc1ccc(NC(=O)Cn2sc3ccccc3c2=O)cc1 | 0.388% | 
CC1CN(/C=C/C(=O)C(F)(F)F)CC(C)O1 (stereo not drawn) | -7.09% | 

Structure (SMILES) | activity change, negative = inhibition | Potency
CC(=O)Nc1nc(N(C)C)nc(N(C)C)n1 | -1.07% | 
CCCCCNC(=O)C1C(=O)Nc2ccccc2C(=O)N1C(C)(C)C (stereo not drawn) | 4.68% | 
COc1ccc(CCNC2=C(Cl)C(=O)N(Cc3ccccc3)C2=O)cc1OC | -14.6% | 
CCC1(c2ccccc2)NC(=O)N(CC(=O)Nc2ccccc2C(=O)NC2CCCC2)C1=O (stereo not drawn) | -7.05% | 
CCN(CC)C(=O)C1=C(C)N(Cc2ccc(OC)cc2)C(=O)C(CC(=O)NCc2ccco2)C1 (stereo not drawn) | 0.799% | 
O=C(NCCc1ccco1)c1nn(Cc2ccccc2)c(=O)c2ccccc12 | -18.2% | 
NC(=O)c1c(NC(=O)CSc2nnc(-c3ccco3)n2N)sc2c1CCCC2 |  | 50.1 µM (active)
CCOc1ncccc1C(=O)NNC(=O)c1cccc(S(=O)(=O)Nc2ccccc2OC)c1 | -11.4% | 
COC(=O)CN1C(=O)N/C(=C/c2ccc(OC)c(C)c2OC)C1=O | -4.64% | 
COc1ccccc1C(CNC(=O)c1cccc(NS(=O)(=O)c2ccc(Br)cc2)c1)N(C)C (stereo not drawn) | 3.56% | 
Cc1cccc(N2CC(C)Cn3c2nc2c3c(=O)n(CC(=O)OCc3ccccc3)c(=O)n2C)c1 (stereo not drawn) | -4.82% | 
CC(C(=O)Nc1ccc(O)c(C(=O)O)c1)N1C(=O)/C(=C/c2cccs2)SC1=S (stereo not drawn) | -16.7% [at 11.6 µM] | 
COC(=O)C1=CN(c2c(C)cc(C)cc2C)C(N)=C(C#N)C1c1cccc(F)c1 (stereo not drawn) | -5.53% | 
Cc1cc(C)c2c(=O)[nH]c(SCC(=O)Nc3ccc(Br)cc3)nc2n1 | -11.3% | 
COc1ccc(S(=O)(=O)N2CCC(C(=O)OCC(=O)c3ccccc3)CC2)cc1[N+](=O)[O-] | 5.06% | 
O=C(CSC(=S)N1CCCCC1)c1c(F)cccc1F | 8.5% | 
O=C(O)C(c1ccccc1)N1C(=O)/C(=C\c2ccc(-c3cccc(Cl)c3)o2)SC1=S (stereo not drawn) |  | 44.7 µM (active)
CC(C)c1ccc2c(c1)c(SC(C)(C)C)c(CC(C)(C)C(=O)O)n2Cc1ccc(Cl)cc1 |  | 50.1 µM (active)
COc1ccc(OC)c(NC(=O)C2(C)CCN2C(=O)Cc2ccccc2)c1 (stereo not drawn) | -1.59% | 
Cc1sc2nc(CSCC(=O)Nc3c(Cl)cccc3Cl)[nH]c(=O)c2c1C | -17.4% [at 57.1 µM] | 
COc1ccccc1NS(=O)(=O)c1ccc(C(=O)N2CCN(c3ccccc3O)CC2)cc1 | 1.94% | 
O=C(NCc1nnc(SCC(=O)N2CCCc3ccccc32)o1)c1ccccc1F | -16.5% | 
COc1ccc(C(CNC(=O)COc2ccc([N+](=O)[O-])cc2)N2CCCCC2)cc1 (stereo not drawn) | -1.35% | 
Cc1cccc(C)c1NC(=O)C(c1cccc2ccccc12)n1c(=O)c(-c2ccco2)nc2ccccc21 (stereo not drawn) | -2.69% | 
